Records with an inconclusive call do not appear. Active and inactive are the calls of the source. Calls follow the shape of the dose curve; as a rule, active = well fitted cell-killing curve with a large enough effect; inconclusive = small, poorly fitted or top-dose-only effect; inactive = flat fitted curve, though single readings scatter.
assay: qHTS of pediatric cancer cell lines to identify multiple opportunities for drug repurposing: Primary screen for RD cells (AID 1347104); conditions: RD rhabdomyosarcoma viability, CellTiter-Glo luminescence, 48 h; series mostly up to 46 µM; also: nearly all actives have a fitted effect of over 55% in size
From the text: Drug repurposing or repositioning has been offered as a strategy for drug development in oncology programs. This approach has special potential for childhood cancers and other rare or orphan diseases, where the expected return on new drug development has been a disincentive to pharmaceuticals. […] In this project we exploit the poly-pharmacology of drugs to discover new indications via phenotypic screening of a panel of 19 well-characterized cell lines derived from solid tumors seen in children and adolescents. The goal is to identify approved drugs with previously unrecognized anticancer properties that has the potential to reveal new mechanisms and biological processes involved in carcinogenesis or drug resistance. We employed a titration-based paradigm (quantitative high-throughput screening or qHTS), where all compounds were tested at multiple concentrations for their effect on cell viability. Concentration-response curves (CRCs) were derived directly from the primary screen, and both potency and efficacy values were used to identify compounds with robust bioactivity profiles. We screened the NIH Chemical Genomics Center (NCGC) Pharmaceutical Collection (NPC) and Mechanism Interrogation Plate (MIPE) small molecule collections of approved and investigational compounds against these cell lines; and measured metabolically active cells after 48 hours of compound treatment as a proxy for cell viability. […] Assay Submitter: Nathalia J. Martinez, National Center for Advancing Translational Sciences, National Institutes of Health, Rockville, MD, USA; email: natalia.martinez@nih.gov Shen, M et al. Quantitative high-throughput phenotypic screening of pediatric cancer cell lines identifies multiple opportunities for drug repurposing. Oncotarget 2017 Dec 19;9(4):4758-4772. PMID 29435139.
The cells were obtained from University of North Carolina (UNC), Pediatric Preclinical Testing Program (PPT), and Coriell Institute (CI). qHTS cell viability assay: Cells were assayed in growth media at a density of 500-1,000 cells/well. Five microliters of cells were dispensed into 1,536-well, white, solid-bottom, TC-treated plates (Greiner Bio One) using a multidrop dispenser and incubated at 37 degrees C, 5% CO2, under a humidified atmosphere for 5 hours. Twenty-three nanoliters of compounds and controls (neutral control DMSO or positive control bortezomib at final concentration of 2.3 µM) were subsequently transferred by Kalypsys pintool. For primary screens, the MIPE collection was tested at 11-point dilutions (final concentrations range from 0.78 nM to 46 µM) and the NPC collection at 8-point dilutions (final concentrations range from 0.59 nM to 46 µM). Compounds tested in follow-up screens were assayed at 11-point dilutions. Cells were incubated for 48 hours, followed by addition of 3 µL of CellTiter-Glo (Promega). After a 15 min incubation at room temperature, samples were analyzed for luminescence intensity using a ViewLux High-throughput CCD imager equipped with clear filters.
Potency is read from the fitted curve at half-maximal effect.

SMILES | Potency | activity change, negative = cytotoxic
Cc1cn2c(-c3cn[nH]c3)cnc2c(Nc2ccc(C(=O)N3CCNCC3)cc2F)n1 | 16.6 µM (active) | –
CC(C)(O)c1cc2nc(-c3cnc(N)nc3)nc(N3CCOCC3)c2s1 | 0.209 µM (active) | –
CNc1nccc(-c2cccnc2Oc2cc(C(=O)Nc3cccc(C(F)(F)F)c3)ccc2C)n1 | 8.33 µM (active) | –
COc1ccc(-c2cc3c(C)nc(N)nc3n(C3CCC(OCCO)CC3)c2=O)cn1 (stereo not given) | 0.187 µM (active) | –
CN1CC[C@@H](c2c(O)cc(O)c3c(=O)cc(-c4ccccc4Cl)oc23)[C@@H](O)C1 | 0.235 µM (active) | –
COc1ccc(OC)c(-c2nnc3ccc(-c4ccc(OC)c(O[C@@H]5CCOC5)c4)nn23)c1 | 16.6 µM (active) | –
COc1cc2ncnc(Nc3ccc(F)c(Cl)c3)c2cc1NC(=O)C=CCN1CCCCC1 | 29.6 µM (active) | –
CN(C)CC=CC(=O)Nc1cc2c(Nc3ccc(F)c(Cl)c3)ncnc2cc1O[C@H]1CCOC1 | 5.9 µM (active) | –
COc1cc(C)c(Sc2cnc(NC(=O)c3ccc(CNC(C)C(C)C)cc3)s2)cc1C(=O)N1CCN(C(C)=O)CC1 (stereo not given) | 14.8 µM (active) | –
O=C(NCCCNc1nc(Nc2cccc(NC(=O)N3CCCC3)c2)ncc1I)c1cccs1 | 16.6 µM (active) | –
CCc1c2c(nc3ccc(O)cc13)-c1cc3c(c(=O)n1C2)COC(=O)[C@]3(O)CC | 0.372 µM (active) | –
CC(=O)OCC(=O)[C@@]1(O)[C@H](C)C[C@H]2[C@@H]3C=C(C)C4=Cc5c(cnn5-c5ccccc5)C[C@]4(C)[C@@H]3[C@@H](O)C[C@@]21C | 16.6 µM (active) | –
C=CCn1c(=O)c2cnc(Nc3ccc(N4CCN(C)CC4)cc3)nc2n1-c1cccc(C(C)(C)O)n1 | 0.418 µM (active) | –
Nc1cc(C(F)(F)F)c(-c2cc(N3CCOCC3)nc(N3CCOCC3)n2)cn1 | 0.743 µM (active) | –
CC(NCc1ccc2c(c1)nc(NC(=O)c1ccc(-c3cn[nH]c3)s1)n2CC(C)(C)O)C(C)(C)C (stereo not given) | 1.05 µM (active) | –
C=CC(=O)N1CCC[C@@H](n2nc(-c3ccc(Oc4ccccc4)cc3)c3c(N)ncnc32)C1 | 33.2 µM (active) | –
CN(C)c1nc(Cc2ccc(NC(=O)c3ccc4ccccc4c3)cc2)nc(Cl)c1CC(=O)O | inactive | –
Cc1ccc(NC(=O)C2(c3ccc4c(c3)OC(F)(F)O4)CC2)nc1-c1cccc(C(=O)O)c1 | 0.0743 µM (active) | –
CC(=O)c1c(C)c2cnc(Nc3ccc(N4CCNCC4)cn3)nc2n(C2CCCC2)c1=O | 18.7 µM (active) | –
Cc1ccc(C(=O)Nc2ccc(CN3CCN(C)CC3)c(C(F)(F)F)c2)cc1C#Cc1cnc2cccnn12 | 3.32 µM (active) | –

SMILES | Potency | activity change, negative = cytotoxic
Cc1cc(Nc2cc(N3CCN(C)CC3)nc(C=Cc3ccccc3)n2)n[nH]1 | 21.5 µM (active) | –
C[C@@]12O[C@@H](C[C@]1(O)CO)n1c3ccccc3c3c4c(c5c6ccccc6n2c5c31)CNC4=O | 6.62 µM (active) | –
C[C@H]1C[C@@H]2[C@@H]([C@@H](O)C[C@@]3(C)[C@H]2CC[C@]3(O)C(=O)CO)[C@@]2(C)C=CC(=O)C=C12 | inactive | –
CCN(CC)CCNC(=O)c1ccc2nc(-c3ccccc3)c(-c3ccc(CN4CCC(n5c(=O)[nH]c6ccccc65)CC4)cc3)nc2c1 | 3.32 µM (active) | –
COc1cc(=C2C=c3ccccc3=N2)[nH]c1=Cc1[nH]c(C)cc1C | 2.96 µM (active) | –
CN(C1CCc2c(c3ccccc3n2CC(=O)O)C1)S(=O)(=O)c1ccc(F)cc1 (stereo not given) | 4.18 µM (active) | –
COc1cc(Nc2ncc(F)c(Nc3ccc4c(n3)N(COP(=O)(O)O)C(=O)C(C)(C)O4)n2)cc(OC)c1OC | 3.32 µM (active) | –
COc1ccc(CC2c3cc(OC)c(OC)cc3CC[N+]2(C)CCC(=O)OCCCCCOC(=O)CC[N+]2(C)CCc3cc(OC)c(OC)cc3C2Cc2ccc(OC)c(OC)c2)cc1OC (stereo not given) | – | 4.63% [at 9.22 µM] (inactive)
COc1cccc2nc(-c3cccs3)nc(NN3C(=O)C=C(C)C3=O)c12 | 5.26 µM (active) | –
CC[C@@H]1C(=O)N(C)c2cnc(Nc3ccc(C(=O)NC4CCC(N5CCN(CC6CC6)CC5)CC4)cc3OC)nc2N1C(C)C (stereo not given in full) | 0.187 µM (active) | –
NC1(Cc2ccc(Cl)cc2)CCN(c2ncnc3[nH]ccc23)CC1 | 11.8 µM (active) | –
O=C(c1cncc(Br)c1)N1CCC(N2CCCC2)CC1 | inactive | –
Cc1cnc(-c2cnc(NCCNc3ccc(C#N)cn3)nc2-c2ccc(Cl)cc2Cl)[nH]1 | 20.9 µM (active) | –
CCCCN1CCC(CNC(=O)c2c3n(c4ccccc24)CCCO3)CC1 | 4.69 µM (active) | –
COc1cc(C(=O)N2CCC(N3CCN(C)CC3)CC2)ccc1Nc1ncc2c(n1)N(C)c1ccccc1C(=O)N2C | 14.8 µM (active) | –
O=C(C=Cc1cccc(S(=O)(=O)Nc2ccccc2)c1)NO | 9.59 µM (active) | –
CN(c1ncccc1CNc1nc(Nc2ccc3c(c2)CC(=O)N3)ncc1C(F)(F)F)S(C)(=O)=O | 10.5 µM (active) | –
CCN(CC)CCCCNc1ncc2cc(-c3cc(OC)cc(OC)c3)c(NC(=O)NC(C)(C)C)nc2n1 | 16.6 µM (active) | –
CNC(=O)c1nn(C)c2c1C(C)(C)Cc1cnc(Nc3ccc(N4CCN(C)CC4)cc3)nc1-2 | 3.72 µM (active) | –
CNC(=O)c1ccccc1Nc1nc(Nc2ccc(N3CCOCC3)cc2OC)ncc1Cl | 0.469 µM (active) | –

Reference: PubChem BioAssay (NCATS)
